# According to ChEMBL document CHEMBL3988442, “University of Dundee, Small-Polar-MMV Screening Library” (2021):
# Among all 48,000 compounds or so, about 13,000 (27%) showed an effect of 50% or more. The list shows a part of the results.
# Test system: Wolbachia pipientis
# Test: Anti-Wolbachia Cell-Based Screen
# Format: functional
# Set-up: scale not given: in the data most compounds retested in dose-response had high values
# Conditions: 5 µM
row,Structure (SMILES),Percent Effect [%]
1,CC(=O)N[C@H]1CN(CC(=O)NCc2ccccc2C)C[C@@H]1C(C)C,-0.9175
2,Cc1ccc(C(=O)N2CCCc3c(c(=O)n(C)n3C)C2)o1,-7.196
3,CN1CC2(CCN(C(=O)Cc3ccccn3)CC2)OCC1=O.O=C(O)C(F)(F)F,23.75
4,Cc1cc(CN(C)C(=O)C2CCC(=O)N(CC3CCCCC3)C2)n[nH]1 (stereo unspecified),15.57
5,COCc1c(Br)cccc1NC(=O)CC(F)(F)F,-8.675
6,O=C(c1ccc(F)c(F)c1)N1CCCSCC1CN1CCCC1 (stereo unspecified),1.047
7,Cc1nc(CNC(C(=O)N2CCOCC2)c2ccccc2)cs1 (stereo unspecified),-4.254
8,O=C(O)c1ncccc1OCC(F)(F)F,2.885
9,CC(=O)N1CCC(NC(=O)CN2CCCc3c(C)ccc(F)c32)CC1,97.89
10,COc1cccc(CN2CCCC(c3nn(C)c4nccnc34)C2)c1.Cl (stereo unspecified),110.8
11,O=C(O)C(F)(F)F.O=S(=O)(C1CC1)N1CCO[C@H]2[C@@H](Oc3ncccc3F)CC[C@@H]21,120.5
12,CC(=O)N1CCN([C@@H]2CC[C@@H](NC(=O)c3ccc(C)nc3)[C@H]2O)CC1,126.1
13,COc1ccc(C(C)N2CCN(Cc3nccn3C)CC2)cc1Cl (stereo unspecified),-0.7599
14,CCOCC(=O)NCCn1ccc(-c2ccccn2)n1,107
15,Cn1cc(C(=O)Nc2ccc(CC(=O)NCC(F)(F)F)cc2)nn1,-7.927
16,CCc1nccn1CC(=O)N1C[C@H]2CC[C@@H]1CN(S(=O)(=O)N(C)C)C2,-7.287
17,Cc1cc(C)n(-c2ccc(C(=O)NCC(CO)Cc3ccco3)cc2)n1 (stereo unspecified),116.9
18,Cc1ccccc1CSc1ncc(Br)c(C(=O)O)n1,130.2
19,Cc1ccc(S(=O)(=O)N2CC[C@@H](O)C2)c(F)c1,-13.3

row,Structure (SMILES),Percent Effect [%]
1,Cc1cc(C)nc(Nc2cncc(C3CCCN(S(C)(=O)=O)C3)n2)n1 (stereo unspecified),101.3
2,Cc1nc(C)n(CC2CN(CCc3cccs3)CCO2)n1 (stereo unspecified),-47.87
3,CN(CCO)C[C@@H]1CN(C(=O)Cc2ccc3ccccc3c2)C[C@@H]1CO,-10.71
4,O=C(CCn1cncn1)N1C[C@H]2CC[C@@H]1CN(Cc1ccncc1)C2,5.769
5,COCc1noc(CN2CCCCC2CCc2cccs2)n1 (stereo unspecified),103.5
6,O=C1NC2(CCN(C(=O)c3ccc(Cl)cn3)CC2)CC1c1ccccc1 (stereo unspecified),-25.51
7,Cc1cnn(CC2CCCN2C(=O)c2cccc3c2OCO3)c1 (stereo unspecified),-6.859
8,CC[C@H](C)Nc1nccc(-c2cnc3sc(C)cn3c2=O)n1,91.04
9,O=C1c2c(O)cc(O)cc2O[C@@H](c2ccc(O)cc2)[C@@H]1O,0.6664
10,NC(=O)NC(=O)CCSCc1coc(-c2cccc(Cl)c2)n1,85.07
11,COc1ccc(N2CCNC(C(N)=O)C2)cc1 (stereo unspecified),90.5
12,CN(C)C(CNC(=O)NCc1cc[nH]n1)c1ccco1 (stereo unspecified),-4.793
13,Cc1cc(C)n(CCC2CC(=O)Nc3cc4[nH]ncc4cc32)n1 (stereo unspecified),5.657
14,Cc1cn(CC(=O)NCC(=O)NC2CC2)c2ccccc12,-10.11
15,O=C(NC[C@H]1OC[C@@H](NCc2ccccc2)[C@@H]1O)Nc1ccccc1,-15.87
16,Cc1cc2c(cc1C(=O)N1CCC3(CC(=O)NC3=O)C1)OCCO2 (stereo unspecified),-6.886
17,Cc1cccc(C)c1OCC(=O)Nc1cccn(C)c1=O,-11.46
18,Cc1cc(C)n(-c2ccc(C(C)NS(=O)(=O)CCCS(C)(=O)=O)cc2)n1 (stereo unspecified),5.826
19,Cc1noc(CCCC(=O)NC(C)c2cn(-c3ccccc3)nn2)n1 (stereo unspecified),-6.671

row,Structure (SMILES),Percent Effect [%]
1,O=C(O)C(F)(F)F.O=C(O)C(F)(F)F.O=C(c1ccncc1)N1CCCn2c(CN3CCCC3)nnc2C1,-6.384
2,CC(C)CCC(=O)N1CCN(C(=O)c2ccc(-n3cccn3)cc2)CC1,-3.976
3,CCOCCS(=O)(=O)N(CC)Cc1ccc(Cl)s1,-4.367
4,Cc1n[nH]c(C2CN(CCc3cccs3)CCO2)n1 (stereo unspecified),117.1
5,CCOC(=O)NC(CNC(=O)c1cc(Cl)ccn1)CC(C)C (stereo unspecified),7.591
6,CCn1ccnc1CN1CCN(C(C)C(=O)NC2CCCCC2)CC1 (stereo unspecified),-10.14
7,CCN1CC(Oc2ccc(Cl)cc2)=NC(SCC(=O)c2ccccc2)=N1,3.791
8,CCc1c(C(=O)N2CCNC(=O)C2)cnn1C(C)(C)C,104.8
9,Cc1noc(C(C)N2CCN(Cc3noc(C4CC4)n3)CC2)n1 (stereo unspecified),1.427
10,Cc1cc(NC(=O)c2ccc(C)c(F)c2)[nH]n1,2.098
11,CCSc1ncc(-c2cc(C3CC3)nc(N)c2C#N)cn1,99.54
12,CCOC(=O)COC1CCN(C(C)=O)CC(=O)N(C)c2ccccc21 (stereo unspecified),107.2
13,CCN(C)c1ccc(CNS(=O)(=O)C2CCOCC2)cc1F,3.098
14,O=C(O)[C@@]12CN(c3cnccn3)C[C@@H]1CN(C1CCCC1)C2,11.78
15,O=C(c1nc(N2CCCC2)ncc1Cl)N1CCN(Cc2ccsc2)CC1,11.05
16,CN(Cc1noc(-c2ccccc2)n1)C(=O)CSc1nnc(N)s1,121.6
17,Cc1ccccc1-n1cnnc1SCC(=O)NCC1CCCO1 (stereo unspecified),6.164
18,CCNc1cc(N2CCN(C(=O)c3ccc(OC)cc3)CC2)nc(C)n1,4.812
